# Measured values taken from PubChem BioAssay (EPA / NIEHS).
# Where “and” joins values, the source holds several entries; their conditions need not be identical. Equal entries are not always repeated. A structure can be active in one record and inactive in another. Calls of active or inactive are those of the source. How the source made its calls: active means hit-call score of the fitted dose curve at least 0.9, where 1 is the maximum; inactive means score below 0.9.
# Target: Transcription factor Sp1 (Homo sapiens) (UniProt P08047)
# Sequence (P08047 whole entry, looked up): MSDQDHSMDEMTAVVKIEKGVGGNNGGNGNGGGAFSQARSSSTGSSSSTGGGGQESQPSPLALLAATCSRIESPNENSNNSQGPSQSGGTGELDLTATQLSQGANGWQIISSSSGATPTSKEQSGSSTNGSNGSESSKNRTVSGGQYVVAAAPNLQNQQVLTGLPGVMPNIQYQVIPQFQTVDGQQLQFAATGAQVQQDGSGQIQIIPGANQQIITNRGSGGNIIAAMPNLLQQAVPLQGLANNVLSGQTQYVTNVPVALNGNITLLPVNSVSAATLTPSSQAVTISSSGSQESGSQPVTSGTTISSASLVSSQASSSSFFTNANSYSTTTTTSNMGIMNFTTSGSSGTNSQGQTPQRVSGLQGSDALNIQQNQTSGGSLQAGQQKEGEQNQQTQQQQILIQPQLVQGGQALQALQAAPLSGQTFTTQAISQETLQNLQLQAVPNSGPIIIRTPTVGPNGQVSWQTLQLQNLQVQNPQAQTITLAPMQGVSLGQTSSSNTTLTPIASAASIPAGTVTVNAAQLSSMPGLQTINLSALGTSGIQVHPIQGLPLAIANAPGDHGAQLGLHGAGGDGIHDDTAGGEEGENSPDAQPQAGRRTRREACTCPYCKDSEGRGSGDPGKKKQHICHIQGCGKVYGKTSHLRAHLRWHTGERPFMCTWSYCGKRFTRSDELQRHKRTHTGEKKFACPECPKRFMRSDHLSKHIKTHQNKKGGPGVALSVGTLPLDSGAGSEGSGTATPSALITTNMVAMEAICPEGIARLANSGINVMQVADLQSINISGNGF
# Experiment: ATG_Sp1_CIS: Attagene CIS-FACTORIAL HepG2 Assay for human Specificity Protein 1 (Sp1) (AID 2282961)
# Conditions: HepG2 Sp1 cis-reporter transcription, actives raise or lower the signal
# Method: ATG_CIS is a cell-based, multiplexed-readout assay that uses HepG2, a human liver cell line, with measurements taken at 24 hours after chemical dosing in a 24-well plate.ATG_Sp1_CIS is one of 52 assay component(s) measured or calculated from the ATG_CIS assay. It is designed to make measurements of mRNA induction, a form of inducible reporter, as detected with fluorescence intensity signals by Reverse transcription polymerase chain reaction (RT-PCR) and Capillary electrophoresis technology.Data from the assay component ATG_Sp1_CIS was analyzed into 1 assay endpoint. This assay endpoint, ATG_Sp1_CIS, was analyzed with bidirectional fitting relative to DMSO as the negative control and baseline of activity. Using a type of inducible reporter, measures of mRNA for gain or loss-of-signal activity can be used to understand the reporter gene at the transcription factor-level as they relate to the gene SP1. Furthermore, this assay endpoint can be referred to as a primary readout, because this assay has produced multiple assay endpoints where this one serves a reporter gene function. To generalize the intended target to other relatable targets, this assay endpoint is annotated to the dna binding intended target family, where the subfamily is zinc finger.
# Human liver HepG2 cells are transiently transfected with multiple reporter transcription units (MRTUs) in 6-well plates using FuGene 6 reagent (Roche; 3 ml FuGene/1 mg DNA). The MRTU constructs are regulated by a cis-regulating element (promoter). […] A major difference between the CIS and TRANS system is that in CIS activities of endogenous TFs are measured, whereas the TRANS assay evaluates changes in activities of exogenous, chimeric NR-Gal4 proteins. […] At the end of 24 hour incubation, total RNA was isolated using TriZol reagent (Invitrogen). The isolated RNA is then reverse-transcribed using oligo(dT) primer and Mo-MLV reverse transcriptase (Invitrogen) with DNAse I (Ambion) treatment for 30 min. The one-tenth of the produced cDNA was amplified by PCR using Taq DNA polymerase (Invitrogen) and two reporter sequence-specific primers. The PCR products were fluorescently labeled by primer extension with 6-arboxyfluorescein (6-FAM) 5'-labeled reporter sequence-specific primer (2 min at 95 C, 20 s at 68 C and 10 min at 72 C) and these products were digested with 5U of HpaI (New England Biolabs) for 2h at 37 C. The fragments were purified using Qiaquick PCR columns (Qiagen), analyzed on an ABI 3130xL genetic analyzer (Applied Biosystems) with peak positions identified by using a set of X-rhodamine (ROX)-labeled MapMarker1000 molecular weight standards (BioVentures). The raw capillary electrophoresis data was processed using Attagraph software (Attagene).
Compound,outcome,AC50
O=C1NC(=O)C(c2ccccc2)(c2ccccc2)N1,inactive,–
CSc1ccc(Oc2ccc(S(N)(=O)=O)cc2CN(C)C)cc1C,inactive,–
CCCCCCCCCCCCCCCCO,inactive,–
CC(C)c1cccc(C(C)C)c1NC(=O)NS(=O)(=O)c1cc(C(C)(C)O)co1,inactive,–
Cc1cc(SC2=C(O)C[C@@](CCc3ccc(N)cc3)(C(C)C)OC2=O)c(C(C)(C)C)cc1CO,–,29.1 µM (active)
NC=O,inactive,–
NC(=Nc1ccccc1)Nc1ccccc1,inactive,–
CCCCC(CC)COP(=O)(OCC(CC)CCCC)OCC(CC)CCCC (stereo not given),inactive,–
CN(C)CCCN(C)CCCN(C)C,inactive,–
CC(=O)O[C@]1(C(C)=O)CC[C@H]2[C@@H]3C=C(Cl)C4=CC(=O)[C@@H]5C[C@@H]5[C@]4(C)[C@H]3CC[C@@]21C,inactive,154 µM (active) and 170 µM (active)
CCc1cc(C2=C(C(=O)O)N(c3ccccc3C(F)(F)F)S(=O)(=O)c3ccccc32)cc2c1OCO2,–,59 µM (active)
Nc1nc(Cl)nc2c1ncn2[C@H]1C[C@H](O)[C@@H](CO)O1,inactive,–
CC(=O)[C@@]1(O)CC[C@H]2[C@@H]3CCC4=CC(=O)CC[C@]4(C)[C@H]3CC[C@@]21C,inactive,–
CN(C)C(=O)NC1(c2ccccc2)CCN(CC[C@@]2(c3ccc(F)c(F)c3)CN(C(=O)c3ccccc3)CCO2)CC1,inactive,–
S=c1[nH]c2ccccc2s1,–,42.5 µM (active)
COC(=O)[C@H]1[C@H]2C[C@@H]3c4[nH]c5cc(OC)ccc5c4CCN3C[C@H]2C[C@@H](OC(=O)c2cc(OC)c(OC)c(OC)c2)[C@@H]1OC,inactive,–
CCCCC(CC)CO (stereo not given),inactive,–
Nc1nc(=S)c2[nH]cnc2[nH]1,inactive,–
CCCCCCCCCC[N+](C)(C)[O-],inactive,–
CC(C)NCC(O)c1ccc(O)c(O)c1 (stereo not given),inactive,–

Compound,outcome,AC50
Cn1cnc2c1c(=O)[nH]c(=O)n2C,inactive,–
CCCCc1nc2cccnc2n1Cc1ccc(-c2ccccc2-c2nnn[nH]2)cc1,inactive,–
Cc1ccc(-c2cc(C(F)(F)F)nn2-c2ccc(S(N)(=O)=O)cc2)cc1,inactive,–
CCCCCCC(C=O)=Cc1ccccc1,–,129 µM (active) and 60 µM (active)
CCN(CC)CCOc1ccc(C(=C(Cl)c2ccccc2)c2ccccc2)cc1,inactive,–
CC1=C(C)S(=O)(=O)CCS1(=O)=O,inactive,–
COc1ccc(C(=O)Nc2nc3ccccc3c(NCc3ccccc3)c2C#N)cc1,inactive,–
CC(=O)CC(c1ccccc1)c1c(O)c2ccccc2oc1=O (stereo not given),inactive,–
Cc1ccc(C(C)(C)C)c(O)c1,–,100 µM (active)
OCC(CO)n1cnc(-c2ccc(F)cc2)c1-c1ccnc(Oc2ccccc2)n1,inactive,–
CC(=O)OCC(COC(C)=O)OC(C)=O,inactive,–
C/C=C/c1ccc(OC)cc1,inactive,–
O=C(O)CN(CC(=O)O)CC(=O)O,inactive,–
COc1ccc(OC(F)(F)F)cc1CN[C@H]1CCCN[C@H]1c1ccccc1,inactive,–
O=C(O)c1cccnc1,inactive,–
NC1CCCCC1,inactive,–
Cc1c(C)c2c(c(C)c1O)CCC(C)(COc1ccc(CC3SC(=O)NC3=O)cc1)O2 (stereo not given),inactive,–
O=C1CCCCC1,inactive,–
CC(COCC(C)OC(=O)c1ccccc1)OC(=O)c1ccccc1 (stereo not given),inactive,–
